Assay outcomes (PubChem BioAssay)
This is a sample that favours compounds with a hit; in the whole collection about 8% have one here.
HT1080NT lethal – kills 2HG-producing HT-1080-NT fibrosarcoma cells. Potency, µM (top dose mostly 46.1 µM), hits mostly cytotoxic. HT-1080-NT fibrosarcoma viability, CellTiter-Glo ATP luminescence, 48 h. actives 1.6% (n = 360,000);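 also: NT is the 2HG producing partner of a matched IDH1 knockdown line; nearly all actives have a fitted effect of over 55% in size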
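HT-1080-NT fibrosarcoma cells (2HG-overproducing), 750 cells/well in RPMI with 5% FBS, dosed after 2 h and incubated 48 h at 37C. CellTiter-Glo luminescence normalized to DMSO and no-cell wells; concentration-response curves fitted and classed.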
MCF10A rerep – induces DNA re-replication in MCF 10a normal breast cells; MCF 10A DNA re-replication, Hoechst nuclear intensity, 48 h; Potency, µM (highest dose often 46.1 µM), most hits filed as activators; actives 2.9% (n = 350,000); AID 624296; also: nearly all actives have a fitted effect of over 50% in size
KB-3-1 tox – kills parental KB-3-1 adenocarcinoma cells; KB-3-1 viability, CellTiter-Glo ATP luminescence, 72 h; Potency, µM (series often up to 46.1 µM), actives largely listed as cytotoxic; actives 1.4% (n = 400,000); also: nearly all actives have a fitted effect of over 60% in size
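Here the drug-naive KB-3-1 line serves as comparator for MDR sub-line selectivity; cells received compound titrations, 72 h at 37 °C, then CellTiter-Glo readout.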
SW480 rerep – induces DNA re-replication in SW480 colon adenocarcinoma cells; SW480 DNA re-replication, Hoechst DNA content imaging, 48 h; Potency, µM (titrated, usually from 46.1 µM), actives largely listed as activators; actives 1.8% (n = 340,000); AID 624297; also: nearly all actives have a fitted effect of over 55% in size
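Cells (250 per well) received 23 nL compound or DMSO by pin tool and were kept 48 hr at 37 C, 5% CO2. Nuclei were then stained with Hoechst for 40 min and scanned for DNA content.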
HT1080 IDH1KD tx – kills HT-1080 cells with IDH1 knockdown; HT-1080 IDH1 knockdown viability, ATP luminescence, 48 h; Potency, µM (top dose mostly 46.1 µM), hits mostly cytotoxic; actives 2% (n = 360,000); AID 686971
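IDH1KD HT-1080 cells, 750/well, RPMI + 5% FBS; compound pinned after 2 h settling; 48 h, 37 °C; CellTiter-Glo luminescence; % activity normalised to DMSO and no-cell wells; curves fitted, classed by r2 and efficacy.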
KB-V1 cytotox – KB-V1 MDR subline cytotoxicity; KB-V1 MDR cells viability, CellTiter-Glo, 72 h; Potency, µM (highest dose often 46.1 µM), usual class: cytotoxic; actives 3.4% (n = 400,000); AID 1347076; also: nearly all actives have a fitted effect of over 60% in size
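Drug-selected KB-V1 cells, grown in DMEM lacking phenol red with 10% FBS, receive compound titrations; after three days at 37 degrees C, surviving cell ATP is quantified by CellTiter-Glo luminescence and responses normalized and curve-fitted.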
Large screens that a line does not name were inactive. Calls follow the shape of the dose curve; as a rule, active = well fitted curve in the direction sought with a large enough effect; inconclusive = small, poorly fitted or top-dose-only effect, or another doubt; inactive = no such curve, though single readings can be large; an effect the other way counts as inactive or inconclusive.

O=C(Nc1ccc(N2CCOCC2)c(Cl)c1)c1ccc([N+](=O)[O-])o1	HT1080NT lethal 6.51µM, MCF10A rerep inconclusive, HT1080 IDH1KD tx 4.61µM
COc1ccc(C2CC(c3ccc4ccccc4c3)=NN2C(=O)CN2CCC(C(N)=O)CC2)cc1 (stereo not given)	HT1080NT lethal inconclusive, KB-3-1 tox inconclusive, HT1080 IDH1KD tx inconclusive
Cc1ccc(NC(=O)c2ccc([N+](=O)[O-])o2)cc1S(=O)(=O)N1CCOCC1	HT1080NT lethal inconclusive, MCF10A rerep 2.06µM, KB-3-1 tox inconclusive, SW480 rerep 1.46µM, HT1080 IDH1KD tx 6.51µM, KB-V1 cytotox inconclusive
C/C(=N\NC(=S)NCc1ccccc1)c1ccc2ccccc2c1	MCF10A rerep 16µM, SW480 rerep inconclusive, KB-V1 cytotox inconclusive
COc1ccc(OC)c(NC(=O)CCn2cccn2)c1	none (no result: HT1080NT lethal, MCF10A rerep, SW480 rerep, HT1080 IDH1KD tx)
COc1ccc(CNCC(O)(c2ccc(Cl)cc2)c2ccc(Cl)cc2)cc1OC	HT1080NT lethal inconclusive, MCF10A rerep inconclusive, SW480 rerep inconclusive, HT1080 IDH1KD tx inconclusive, KB-V1 cytotox 7.31µM
COc1ccc(CCn2c3c(c(=O)[nH]c2=S)CN(Cc2ccccc2)CN3)cc1OC	none (no result: MCF10A rerep, KB-3-1 tox, SW480 rerep, KB-V1 cytotox)
Cc1c(C)n(C)c2ccc(C(=O)NCCN3CCOCC3)cc12	MCF10A rerep inconclusive
O=C(O)c1ccc(CN2C(=O)CSC2=S)cc1	MCF10A rerep 5.2µM, KB-3-1 tox inconclusive
COc1ccc(-c2cc(C(F)(F)F)nc(SCC(=O)NCc3ccc(OC)c(OC)c3)n2)cc1	none (no result: HT1080NT lethal, MCF10A rerep, SW480 rerep, HT1080 IDH1KD tx)
Cc1cc(Cl)ccc1Nc1nc(NCc2ccco2)nc2nccnc12	none (no result: HT1080NT lethal, MCF10A rerep, SW480 rerep, HT1080 IDH1KD tx)
c1cc2cc(CNc3nc(NCC4CC4)nc4ccsc34)ccc2o1	HT1080NT lethal inconclusive, HT1080 IDH1KD tx 13µM, KB-V1 cytotox inconclusive (no result: MCF10A rerep, SW480 rerep)
FC(F)(F)c1nnc(-c2ccccc2)nc1Sc1ccccc1	HT1080NT lethal inconclusive, MCF10A rerep 5.17µM, SW480 rerep inconclusive, HT1080 IDH1KD tx inconclusive
COc1ccccc1CN(Cc1nc2ccccc2c(=O)[nH]1)S(=O)(=O)c1ccc2ccccc2c1	HT1080NT lethal inconclusive, SW480 rerep inconclusive, HT1080 IDH1KD tx 6.31µM, KB-V1 cytotox 13µM
COCCNC(=O)C1CCN(S(=O)(=O)c2ccc3c(c2)CCCN3C(C)=O)CC1	KB-V1 cytotox inconclusive (no result: HT1080NT lethal, MCF10A rerep, SW480 rerep, HT1080 IDH1KD tx)
O=C(NCCCO)c1c(O)c2cccc3c2n(c1=O)CCC3	MCF10A rerep inconclusive, KB-3-1 tox 5.8µM, KB-V1 cytotox 12µM
CC(=O)Oc1cccc(N2C(=O)C3C4C=CC(C4=C(C)C)C3C2=O)c1 (stereo not given)	none
COC(=O)c1sccc1NC(=O)c1csc(C)c1	HT1080 IDH1KD tx inconclusive, KB-V1 cytotox 16µM
Cc1cn(S(=O)(=O)c2ccc(F)c(Cl)c2)cn1	none (no result: HT1080NT lethal, MCF10A rerep, SW480 rerep, HT1080 IDH1KD tx)
CCNc1ccc(/C=C/c2ccnc3ccccc23)cc1	KB-3-1 tox inconclusive (no result: HT1080NT lethal, MCF10A rerep, SW480 rerep, HT1080 IDH1KD tx)
CC(C)c1nc2ccc(C(=O)Nc3ccccc3F)cc2o1	KB-3-1 tox inconclusive (no result: HT1080NT lethal, MCF10A rerep, SW480 rerep, HT1080 IDH1KD tx)
COC(CNC(=O)C1CCCN1C(=O)OCc1ccccc1)OC (stereo not given)	none
COC(=O)CSc1c(-c2ccccc2)c2cc(Cl)ccc2[nH]c1=O	none
Cc1nnc(C)n1/N=C/c1c(O)ccc2ccccc12	KB-V1 cytotox inconclusive
CCCNC(=O)N1C2=NC(C(=O)OC)=C(C(=O)OC)[C@@H]3N(Cc4ccccc4)c4ccccc4[C@]23C[C@H]1CO	none
CCc1ccc(NC(=O)Cc2c(C(=O)O)n(C)c3ccccc23)cc1	none
CSc1cccc(NC(=O)C2CCCN(c3ncnc4c3nc3n4CCCCC3)C2)c1 (stereo not given)	KB-3-1 tox inconclusive, KB-V1 cytotox 15µM
Cc1ccc2cc(C#N)c(SCC(=O)N3CCCc4ccccc43)nc2c1C	KB-V1 cytotox 2.6µM
CCOC(=O)C1C(=O)CC(O)(c2ccccc2)CC1c1ccccc1 (stereo not given)	KB-V1 cytotox 23.1µM
c1ccc(C2C3=C(Nc4ncnn42)c2ccccc2CCC3)cc1 (stereo not given)	MCF10A rerep inconclusive, KB-V1 cytotox 18.4µM
Cc1ccc(C)c(-c2[nH]c3c(c2-c2c(-n4cccc4)n(C)c(=O)[nH]c2=O)c(=O)[nH]c(=O)n3C)c1	none (no result: HT1080NT lethal, MCF10A rerep, SW480 rerep, HT1080 IDH1KD tx)
COc1cc(OC)nc(-n2ncc(Br)c(Br)c2=O)n1	HT1080NT lethal 1.64µM, MCF10A rerep 4.61µM, KB-3-1 tox 6.51µM, HT1080 IDH1KD tx 1.64µM, KB-V1 cytotox inconclusive
CC(C(c1ccc2c(c1)OCO2)c1c(N)n(C)c(=O)n(C)c1=O)[N+](=O)[O-] (stereo not given)	MCF10A rerep 12µM, SW480 rerep inconclusive, KB-V1 cytotox inconclusive
COc1ccc(-c2cc(C(=O)N3CCN(c4ccccn4)CC3)c3ccccc3n2)cc1	HT1080NT lethal inconclusive, MCF10A rerep inconclusive, SW480 rerep 21µM, HT1080 IDH1KD tx inconclusive
NS(=O)(=O)c1ccc(N=Nc2cc3ccccc3c(C(=O)O)c2O)cc1	none (no result: HT1080NT lethal, MCF10A rerep, SW480 rerep, HT1080 IDH1KD tx)
CC(/C=C/c1ccccc1F)=N\NC(=O)c1cccc(F)c1	MCF10A rerep inconclusive, KB-3-1 tox inconclusive, SW480 rerep inconclusive, HT1080 IDH1KD tx inconclusive, KB-V1 cytotox 21µM
